# From PubChem BioAssay (NCATS)
# “And” between values parts separate entries of the source, which are not always exact repeats. Identical values can stand only once. Records with an inconclusive call do not appear. The source made the active and inactive calls. Unless noted, calls come from the whole dose curve; as a rule, active = well fitted curve in the direction sought with a large enough effect; inconclusive = small, poorly fitted or top-dose-only effect, or another doubt; inactive = no such curve, though single readings can be large; an effect the other way counts as inactive or inconclusive.
# Legend:
# Tov112D = assay: Primary qHTS to identify gynecologic anti-cancer compounds using libraries of approved drugs and bioactive compounds (AID 1345084); settings: Gynecologic cancer cell panel viability, ATPlite luminescence, 48 h; series mostly up to 57.5 µM; note: % is set by controls: 0 for no effect and ±100 for the full control effect; nearly all actives have a fitted effect of over 55% in size
# Outline: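 Measured: luminescence after ATPlite addition (15 min, RT). Exposure: 48 h, 37 C, 5% CO2.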
# [1] = Drug repurposing screens with cells derived from glioblastoma tumor samples (AID 1345199); settings: GBM patient neurospheres viability, ATP luminescence, 48 h; note: nearly all actives have a fitted effect of over 40% in size; note: potency is the fitted concentration of half-maximal effect; for activity, negative = cell killing: % is set by controls: 0 for no effect and ±100 for the full control effect
# Outline: (§1)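 Primary testing used CD133+ neurospheres from four GBM patients, seven concentrations, 48 h exposure and ATP-based viability; confirmation added three slower-growing patient lines.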
# astro = assay: as above; settings: viability, ATP luminescence, 48 h; series mostly up to 45.9 µM
# Outline: as §1
# [2] = target: Nuclear receptor subfamily 1 group I member 2 (Rattus norvegicus) (UniProt Q9R1A7); assay: qHTS assay for small molecule activators of the rat pregnane X receptor (rPXR) signaling pathway (AID 651751; call rule not given here; note: 0% is about no effect); settings: rPXR reporter cells, luciferase (One-Glo), 24 h
# [3] = qHTS assay for small molecule activators of the human pregnane X receptor (PXR) signaling pathway (AID 720659; call rule not given here; note: 0% is about no effect); settings: DPX-2 HepG2 CYP3A4-luciferase, 24 h; series mostly up to 92.3 µM
# [4] = at 45.9 µM (top of the series), tumour line B
# [5] = at 45.9 µM (top of the series), tumour line D
# [6] = at 46 µM (top of the series), tumour line A
# [7] = at 46.1 µM (top of the series), tumour line C
# [8] = at 20 µM (top of the series), tumour line C
# [9] = at 21.2 µM (top of the series), tumour line B
# [10] = at 21.2 µM (top of the series), tumour line D
# [11] = at 21.3 µM (top of the series), tumour line A
# Sequence of Nuclear receptor subfamily 1 group I member 2 (Rattus norvegicus) (Q9R1A7 whole entry, looked up): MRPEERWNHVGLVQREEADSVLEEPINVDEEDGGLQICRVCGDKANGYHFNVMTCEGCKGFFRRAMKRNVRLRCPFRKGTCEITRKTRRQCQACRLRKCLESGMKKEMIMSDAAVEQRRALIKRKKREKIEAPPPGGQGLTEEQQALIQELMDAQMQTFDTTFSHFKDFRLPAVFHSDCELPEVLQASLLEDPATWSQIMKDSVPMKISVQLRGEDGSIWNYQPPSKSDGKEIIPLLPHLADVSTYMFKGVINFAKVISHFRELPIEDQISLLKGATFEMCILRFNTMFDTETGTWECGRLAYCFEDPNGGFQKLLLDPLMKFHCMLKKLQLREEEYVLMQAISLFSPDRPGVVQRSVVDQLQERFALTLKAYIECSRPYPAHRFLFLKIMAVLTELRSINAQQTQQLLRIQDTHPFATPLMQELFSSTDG
smiles,measurement,setting,value
NC(=O)NO,Potency,Tov112D,inactive
same,"activity, negative = cell killing",[1]; [4],-13.8% (inactive)
same,"activity, negative = cell killing",[1]; [5],-5.79% (inactive)
same,"activity, negative = cell killing",[1]; [6],-19.1% (inactive)
same,"activity, negative = cell killing",[1]; [7],-11.2% (inactive)
same,Potency,astro,inactive
Cn1c(=O)c2[nH]cnc2n(C)c1=O,Potency,Tov112D,inactive
same,"activity, negative = cell killing",[1]; [4],-8.57% (inactive)
same,"activity, negative = cell killing",[1]; [5],-12.3% (inactive)
same,"activity, negative = cell killing",[1]; [6],-8.84% (inactive)
same,"activity, negative = cell killing",[1]; [7],-5.36% (inactive)
same,max response,[2],5.46% (inactive)
same,outcome,[3],inactive
CC(C)NCC(O)COc1ccc(CCOCC2CC2)cc1 (stereo not drawn),Potency,Tov112D,inactive
same,"activity, negative = cell killing",[1]; [4],-17.4% (inactive)
same,"activity, negative = cell killing",[1]; [5],-21.3% (inactive)
same,"activity, negative = cell killing",[1]; [7],-27.5% (inactive)
same,Potency,[1]; tumour line A,17.8 µM (active)
same,Potency,astro,inactive
NCCS(=O)(=O)O,Potency,Tov112D,inactive
same,"activity, negative = cell killing",[1]; [4],-27.3% (inactive)
same,"activity, negative = cell killing",[1]; [5],-0.425% (inactive)
same,"activity, negative = cell killing",[1]; [6],17.9% (inactive)
same,"activity, negative = cell killing",[1]; [7],-20.3% (inactive)
NC12CC3CC(CC(C3)C1)C2,Potency,Tov112D,inactive
same,"activity, negative = cell killing",[1]; [4],-22.3% (inactive)
same,"activity, negative = cell killing",[1]; [6],14.4% (inactive)
same,"activity, negative = cell killing",[1]; [7],2.2% (inactive)
same,Potency,astro,inactive
NS(=O)(=O)c1cc2c(cc1Cl)NCNS2(=O)=O,Potency,Tov112D,inactive
same,"activity, negative = cell killing",[1]; [4],-16.5% (inactive)
same,"activity, negative = cell killing",[1]; [5],-0.301% (inactive)
same,"activity, negative = cell killing",[1]; [6],-4.73% (inactive)
same,"activity, negative = cell killing",[1]; [7],-21.1% (inactive)
same,max response,[2],-0.0581% (inactive) and 1.2% (inactive)
same,outcome,[3],inactive
NCCCCCC(=O)O,Potency,Tov112D,inactive
same,"activity, negative = cell killing",[1]; [8],16.3% (inactive)
same,"activity, negative = cell killing",[1]; [9],-4.6% (inactive)
same,"activity, negative = cell killing",[1]; [10],-5.09% (inactive)
same,"activity, negative = cell killing",[1]; [11],-27.1% (inactive)
CN(C)C(=N)N=C(N)N,Potency,Tov112D,inactive
same,"activity, negative = cell killing",[1]; [8],-29.3% (inactive)
same,"activity, negative = cell killing",[1]; [9],-4.74% (inactive)
same,"activity, negative = cell killing",[1]; [10],-25.1% (inactive)
same,"activity, negative = cell killing",[1]; [11],-0.697% (inactive)
COc1ccc2[nH]cc(CCNC(C)=O)c2c1,Potency,Tov112D,inactive
same,"activity, negative = cell killing",[1]; [4],-3.86% (inactive)
same,"activity, negative = cell killing",[1]; [5],3.96% (inactive)
same,"activity, negative = cell killing",[1]; [6],-18.9% (inactive)
same,"activity, negative = cell killing",[1]; [7],-11.3% (inactive)
same,max response,[2],3.19% (inactive) and 0.0273% (inactive) and 3.25% (inactive)
same,outcome,[3],inactive
